# Assay results taken from PubChem BioAssay.
# Where “and” joins values, the source holds several entries; their conditions need not be identical. Equal entries are not always repeated. For some assays here: Entries with a potency or affinity are not part of this list. Calls of active or inactive are those of the source.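 Rule for the calls, unless noted: active = thallium flux through the channel raised or lowered by more than 3 SD from vehicle-only wells, actives on both sides; inactive = the rest.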
# Key:
# [1] = liver-stage malaria parasite growth inhibition, primary screen, cell-based, HepG2, luciferase luminescence, HepG2 viability (AID 624349; in the data active = parasite load remaining mostly below about 12%, no sharp cut-off; inactive = mostly above about 10%;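 note: 100% = mean of DMSO negative control wells on the same plate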); settings: P. berghei liver stage in HepG2, luciferase luminescence, concentration not given here; parasite load remaining: stronger effect = lower value; viability: measured here: HepG2 viability without parasites
# [2] = Cy5 fluorescence interference with SSB-bound oligo, artefact control for HCV NS3 helicase inhibitor project, biochemical, NIH Clinical Collection, E. coli SSB (AID 743268; call rule not given here)
# [3] = modulation of C. elegans fzo-1 (AID 1259413; call rule not given here;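 note: fzo-1 mutant C. elegans worms in liquid wells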); settings: C. elegans fzo-1 modulator screen, mean read-out; stronger effect = higher value
# [4] = viability rescue of complex I mutant cybrids, primary screen, cell-based, galactose medium, ATP luminescence (AID 1645843;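 active = z-score of at least 1.8 in each of two replicates, scored against plate mean and spread of sample wells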;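 note: positive z means more ATP and so rescue of galactose-driven cybrid death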); settings: complex I mutant cybrid cells, 72 h, stronger effect = higher value
# F380Y/beta1 = assay: modulators of BK channel variants, profiling panel, selectivity assay, cell-based, U2OS BacMam, thallium flux, beta subunits (AID 1259406); settings: at 30 µM;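 note: initial slope of Thallos dye fluorescence rise after thallium is added; log ratio against the mean of 0.3% DMSO vehicle wells on the same plate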
# F380Y/beta4 = assay: as above; settings: at 30 µM
# R275C = assay: as above; settings: at 30 µM
# R275C/beta1 = assay: as above; settings: at 30 µM
# R275C/beta2Delta = assay: as above; settings: at 30 µM
# R275C/beta4 = assay: as above; settings: at 30 µM
# R275C/Slo1WT/beta2 = assay: as above; settings: at 30 µM
# [5] = polyglutamine-triggered caspase-3 activation inhibitors, cell-based (AID 1583); settings: polyglutamine-induced caspase-3 activation, cell assay; stronger effect = higher value;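 tested at 10 µM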
# [6] = suppressors of polyQ aggregation in yeast, 75Q-TubU reporter (AID 1593); settings: Yeast 75Q polyglutamine aggregation reporter
# [7] = rescue of polyQ-huntingtin neuronal dysfunction in worms, whole organism, C. elegans mechanosensory neurons, N-terminal huntingtin (AID 1599); settings: touch response, stronger effect = higher value
# [8] = inhibitors of mitochondrial cytochrome c release, biochemical, purified mitochondria (AID 1603); settings: stronger effect = lower value;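 note: mouse liver mitochondria challenged with calcium chloride; signal normalized to the plate average as 100%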
# [9] = inhibitors of polyQ protein aggregation (AID 1604); settings: polyglutamine-induced protein aggregation inhibition assay; stronger effect = higher value; tested at 2.5 µM
# [10] = enhancers of glutamate uptake in motor neurons, MN-1 cell line (AID 1612); settings: MN-1 motor neuron cells, stronger effect = higher value;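 note: tested at 1 µM final; 0% = mean of DMSO vehicle wells on each plate; positive means more glutamate uptake than control and negative means less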
# [11] = suppressors of polyglutamine aggregation in yeast, 75Q-TubH (AID 1616); settings: S. cerevisiae 75Q-TubH polyglutamine aggregation suppression; stronger effect = higher value
# [12] = hESC survival regulators, cell-based (AID 493140; call rule not given here;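 note: cells exposed to compounds for four days before counting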); settings: human embryonic stem cell survival screen; stronger effect = higher value
# [13] = test system: Hepatitis C virus NS3 helicase; assay: HCV NS3 helicase inhibitors, primary screen, biochemical, fluorescence polarization, LOPAC1280 library (AID 687035; in the data active = inhibition above about 37%); settings: Purified HCV NS3 helicase, Cy5-dT15 ssDNA binding fluorescence polarization; stronger effect = higher value; concentration not given here
structure (smiles),measurement,setting,value
CCCCC1=NC2(CCCC2)C(=O)N1Cc1ccc(-c2ccccc2-c2nn[nH]n2)cc1,parasite load remaining,[1],50.9% (inactive) and 54.9% (inactive) and 98.2% (inactive)
same,viability,[1],86.5% and 93.9% and 73.1%
same,fluorescence ratio,[2],1.06 (inactive)
same,mean signal,[3],269 (inactive)
same,z-score,[4],1.65 (inactive)
same,log fold change Tl+ flux,F380Y/beta1,0.0995 (active)
same,log fold change Tl+ flux,F380Y/beta4,0.0736 (inactive)
same,log fold change Tl+ flux,R275C,0.00561 (inactive)
same,log fold change Tl+ flux,R275C/beta1,0.109 (active)
same,log fold change Tl+ flux,R275C/beta2Delta,0.104 (active)
same,log fold change Tl+ flux,R275C/beta4,0.051 (inactive)
same,log fold change Tl+ flux,R275C/Slo1WT/beta2,0.0476 (inactive)
O=C(CCCN1CC=C(n2c(=O)[nH]c3ccccc32)CC1)c1ccc(F)cc1,inhibition,[5],-1.81%
same,score,[6],1.12
same,rescue above control,[7],6.51
same,cytochrome c release ratio,[8],1.19
same,inhibition of aggregation,[9],63.6%
same,glutamate uptake change,[10],4.12%
same,aggregation suppression score,[11],1.21
same,survival,[12],4.83 (inactive)
same,fluorescence ratio,[2],0.99 (inactive)
same,mean signal,[3],249 (inactive)
same,z-score,[4],-0.69 (inactive)
same,log fold change Tl+ flux,F380Y/beta1,-0.0432 (inactive)
same,log fold change Tl+ flux,F380Y/beta4,0.0551 (inactive)
same,log fold change Tl+ flux,R275C,0.0212 (inactive)
same,log fold change Tl+ flux,R275C/beta1,0.0837 (active)
same,log fold change Tl+ flux,R275C/beta2Delta,0.0699 (inactive)
same,log fold change Tl+ flux,R275C/beta4,0.00129 (inactive)
same,log fold change Tl+ flux,R275C/Slo1WT/beta2,0.0371 (inactive)
C[C@H](CS)C(=O)N1CCC[C@H]1C(=O)O,inhibition,[5],11.5%
same,score,[6],1.09
same,rescue above control,[7],-12.7
same,cytochrome c release ratio,[8],0.82
same,inhibition of aggregation,[9],37.2%
same,glutamate uptake change,[10],-3.95%
same,aggregation suppression score,[11],1.08
same,inhibition,[13],0% (inactive)
same,mean signal,[3],261 (inactive)
same,z-score,[4],0.49 (inactive) and 0.465 (inactive) and -0.54 (inactive)
same,log fold change Tl+ flux,F380Y/beta1,-0.0696 (inactive)
same,log fold change Tl+ flux,F380Y/beta4,0.0146 (inactive)
same,log fold change Tl+ flux,R275C,0.0445 (inactive)
same,log fold change Tl+ flux,R275C/beta1,-0.0207 (inactive)
same,log fold change Tl+ flux,R275C/beta2Delta,0.0269 (inactive)
same,log fold change Tl+ flux,R275C/beta4,-0.00777 (inactive)
same,log fold change Tl+ flux,R275C/Slo1WT/beta2,0.0231 (inactive)
CCOC(=O)[C@H](CCc1ccccc1)N[C@@H](C)C(=O)N1Cc2ccccc2C[C@H]1C(=O)O,inhibition,[5],20.2%
same,score,[6],1.04
same,rescue above control,[7],4.28
same,cytochrome c release ratio,[8],0.82
same,inhibition of aggregation,[9],37.2%
same,glutamate uptake change,[10],3.41%
same,aggregation suppression score,[11],1.35
same,fluorescence ratio,[2],1.02 (inactive)
same,mean signal,[3],206 (inactive)
same,z-score,[4],0.72 (inactive) and 0.435 (inactive)
same,log fold change Tl+ flux,F380Y/beta1,-0.0839 (inactive)
same,log fold change Tl+ flux,F380Y/beta4,-0.00668 (inactive)
same,log fold change Tl+ flux,R275C,-0.00535 (inactive)
same,log fold change Tl+ flux,R275C/beta1,0.0226 (inactive)
same,log fold change Tl+ flux,R275C/beta2Delta,0.0266 (inactive)
same,log fold change Tl+ flux,R275C/beta4,0.0169 (inactive)
same,log fold change Tl+ flux,R275C/Slo1WT/beta2,0.0209 (inactive)
CN(C)CCC=C1c2ccccc2CCc2ccccc21,inhibition,[5],5.08%
same,score,[6],0.94
same,rescue above control,[7],17.6
same,cytochrome c release ratio,[8],1.57
same,inhibition of aggregation,[9],70.5%
same,glutamate uptake change,[10],-1.53%
same,aggregation suppression score,[11],0.931
same,survival,[12],7.08 (inactive)
same,inhibition,[13],-5% (inactive)
same,fluorescence ratio,[2],0.94 (inactive)
same,mean signal,[3],243 (inactive)
same,z-score,[4],-0.73 (inactive) and -1.31 (inactive)
same,log fold change Tl+ flux,F380Y/beta1,0.103 (inactive)
same,log fold change Tl+ flux,F380Y/beta4,0.189 (active)
same,log fold change Tl+ flux,R275C,0.07 (inactive)
same,log fold change Tl+ flux,R275C/beta1,0.106 (inactive)
same,log fold change Tl+ flux,R275C/beta2Delta,0.128 (active)
same,log fold change Tl+ flux,R275C/beta4,0.135 (active)
same,log fold change Tl+ flux,R275C/Slo1WT/beta2,0.00351 (inactive)
